Measured values from PubChem BioAssay (NCI).
This is part of a sample that, as a whole, favours compounds with a hit. Of some 83,000 tested, about 20% had one in any assay.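 Plates (96-well) were seeded with cells, treated with compound at one concentration, and incubated for 48 hours before percent growth was determined.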 Unmarked numbers belong to inactive results. Activity calls are given as the source filed them. The calls were made as follows: active = growth percent below 10; inactive = the rest.

Tested on: UACC-257 melanoma
Experiment: NCI-60 one-dose screen, 48 h (100 = growth as untreated, 0 = no growth, -100 = all killed)
Settings: 10 µM unless noted

Row | Compound | growth
1 | Cn1cc(-c2cc3nc(-c4cn(C)c5ncccc45)cc(N)n3n2)c2cc(Cl)ccc21 | -76.5% (active)
2 | COc1ccc2[nH]cc(-c3cc(N)n4nc(-c5cn(C)c6ccccc56)cc4n3)c2c1 | -86.2% (active)
3 | COc1ccc(Cc2nn(CC(=O)N/N=C/c3ccc(F)cc3)c(=O)c3c(C)noc23)cc1 | 54.3%
4 | Cc1ccc(NCC(=O)Cn2cc(COc3ccc(C=Nc4cnc5ccccc5c4)cc3)nn2)cc1 | 105%
5 | Cc1cccc(NC(=O)CN2CCN(c3ncnc4c3cnn4-c3ccccc3)CC2)c1 | 102%
6 | Cn1cc(-c2nc(N)nnc2-c2c[nH]c3ccc(F)cc23)c2cc(Br)cnc21 | 29.8%
7 | COc1ccc2[nH]cc(-c3nnc(N)nc3-c3cn(C)c4ncc(Br)cc34)c2c1 | 106%
8 | COc1ccc(NC(=O)[C@H](C)N)cc1C(=O)Nc1cccc(C2CC(=O)c3c(cc(OC)c(OC)c3OC)O2)c1 (stereo partly drawn) | 107%
9 | CC1(C)CC[C@]2(C(=O)O)CC[C@]3(C)C(=CCC4[C@@]5(C)C[C@@H](O)[C@@H]6OC(c7ccco7)OC[C@@]6(C)C5CC[C@]43C)C2C1 (stereo partly drawn) | 1.3% (active)
10 | COc1ccc2c(c1)c(/C=N/Nc1ccc3ccccc3n1)cn2C | 61.7%
11 | Cc1ccc(S(=O)(=O)c2nc(S(=O)(=O)c3ccc(C)cc3)c(N3CCN(C)CC3)s2)cc1 | 85.8%
12 | COc1cc2c(c(OC)c1OC)C(=O)CC(c1cccc(NC(=O)c3cc(NC(=O)[C@H](C)N)ccc3Cl)c1)O2 (stereo partly drawn) | 62.9%
13 | Cc1ccc(C(=O)C(c2c[nH]c3ccccc23)c2c[nH]c3ccccc23)cc1 | 76.6%
